Results taken from PubChem BioAssay (Tox21).
Records with an inconclusive call do not appear. A call without a number means that no potency is given here. Active and inactive are the calls of the source. Calls come from the whole dose curve; as a rule, active = well fitted cell-killing curve with a large enough effect in the repeat runs; inconclusive = weak or mixed curves; inactive = flat fitted curve, though single readings scatter.

assay: qHTS RealTime-Glo MT Cell Viability Assay in HepG2 cells - 24 hour (AID 1224867); settings: RealTime-Glo luminescence; series mostly up to 76.8 µM; note: nearly all actives have a fitted effect of over 50% in size
Description: U.S. Tox21 Program National Center for Advancing Translational Sciences [NCATS] NIH Chemical Genomics Center [NCGC] U.S. Environmental Protection Agency [EPA] National Institutes of Environmental Health Sciences [NIEHS] National Toxicology Program [NTP] U.S. Food and Drug Administration [FDA] Tox21 Assay Overview: Measure of cell viability is critical in the cell-base assay. Analysis of cell viability is necessary for the characterization of cell responses to cytotoxic drugs and environmental stress. A RealTime-Glo MT Cell Viability Assay to monitor cell viability in real time of continues cell culture during 40 hours of compound treatment was used to screen Tox21 10K library compounds in HepG2 cells. The RealTime-Glo MT Cell Viability Assay is a nonlytic, homogeneous, bioluminescent method to measure cell viability in real time using a simple, plate-based method. The assay involves adding NanoLuc luciferase and a cell-permeant prosubstrate to cells in culture. Viable cells reduce the proprietary prosubstrate to generate a substrate for NanoLuc luciferase. This substrate diffuses from cells into the surrounding culture medium, where it is rapidly used by the NanoLuc Enzyme to produce a luminescent signal. The signal correlates with the number of viable cells, making the assay well suited for cytotoxicity studies.
Tox21 Assay Protocol Summary: The mixture of HepG2 cell suspension and reagents were dispensed at 600cells/6 ul/well in 1536-well tissue culture treated black solid bottom plates using a Multidrop dispenser. After the assay plates were incubated at a 37 C/5% CO2 incubator for 5 hours, 23 nL of compounds dissolved in DMSO, positive and negative controls was transferred to the assay plate by a pintool work station. The plates were incubated at 37 C for 40 hours. The luminescence intensity were measured at 0h, 8h, 16h, 24h, 32h and 40h time points using ViewLux plate reader during compound treatment.
Potency is the fitted concentration of half-maximal effect.

| Compound | Potency |
| --- | --- |
| CC(=O)OCC(C)OC(C)=O (stereo not given) | inactive |
| CN(C/C=C/C#CC(C)(C)C)Cc1cccc2ccccc12 | inactive |
| NC(=O)CC[C@@H]1NC(=O)[C@H](Cc2ccccc2)NC(=O)[C@H](Cc2ccc(O)cc2)NC(=O)CCSSC[C@@H](C(=O)N2CCC[C@H]2C(=O)N[C@@H](CCCN=C(N)N)C(=O)NCC(N)=O)NC(=O)[C@H](CC(N)=O)NC1=O | inactive |
| CCC1OCC(COc2ccc(Oc3ccccc3)cc2)O1 (stereo not given) | inactive |
| C[C@H]1[C@H]2CC[C@H]3[C@@H]4CC=C5C[C@@H](N(C)C)CC[C@]5(C)[C@H]4CC[C@]23CN1C | inactive |
| Cc1cc(CCN2CCN(c3nsc4ccccc34)CC2)cc2c1NC(=O)CC2(C)C | 54.9 µM (active) |
| CC(C)(C)C(=O)OCOC(=O)[C@@H]1N2C(=O)[C@@H](NC(=O)[C@H](N)c3ccccc3)[C@H]2SC1(C)C | inactive |
| CCc1cc(Cc2cc(CC)c(N)c(CC)c2)cc(CC)c1N | inactive |
| C[C@@H](NCCCc1cccc(C(F)(F)F)c1)c1cccc2ccccc12 | 16.9 µM (active) |
| CC1(C)CCC(C)(C)c2cc(C(=O)Nc3ccc(C(=O)O)cc3)ccc21 | inactive |
| Cc1cccc(N(C)C(=S)Oc2ccc3c(c2)C2CCC3C2)c1 (stereo not given) | inactive |
| CCC(N)(CO)CO | inactive |
| Nc1ccccc1O | inactive |
| CCCCCOC(=O)CCCC | inactive |
| CCOC(=O)/C=C(C)/C=C/C=C(C)/C=C/c1c(C)cc(OC)c(C)c1C | inactive |
| CC(C)OC(=O)c1cc2c(OCC(O)CNC(C)(C)C)cccc2[nH]1 (stereo not given) | inactive |
| C=CC(=O)OCCn1c(=O)n(CCOC(=O)C=C)c(=O)n(CCOC(=O)C=C)c1=O | 21.9 µM (active) |
| CSc1ccc(C(=O)c2[nH]c(=O)[nH]c2C)cc1 | inactive |
| CO[Si](CCCNc1ccccc1)(OC)OC | inactive |
| C1CCCC1 | inactive |

| Compound | Potency |
| --- | --- |
| CCc1oc2ccccc2c1C(=O)c1cc(Br)c(O)c(Br)c1 | inactive |
| COc1cc(/C=C/C(=O)O[C@H]2CC[C@]34C[C@]35CC[C@]3(C)[C@@H]([C@H](C)CCC=C(C)C)CC[C@@]3(C)[C@@H]5CC[C@H]4C2(C)C)ccc1O | inactive |
| CCCCCCCC[P+](CCCCCCCC)(CCCCCCCC)CCCCCCCC | 13.7 µM (active) |
| Oc1cc2ccccc2c2ccccc12 | 11 µM (active) |
| Cc1cc2c(cc1C(F)(F)F)N(C(=O)Nc1ccc(Oc3cccnc3C)nc1)CC2 | inactive |
| CCCCCCCCCCn1cc[n+](CCCCCCCCCC)c1C | 19.5 µM (active) |
| CCc1cc(Cc2cc(CC)cc(C(C)(C)C)c2O)c(O)c(C(C)(C)C)c1 | 49 µM (active) |
| O=c1cccccc1O | inactive |
| [Cl][Au]([Cl])[Cl] | 9.77 µM (active) |
| Oc1c(Cl)cc(Cl)c2cccnc12 | inactive |
| O=C1C=CC(=O)N1 | 22.5 µM (active) |
| O=[N+]([O-])c1cc([N+](=O)[O-])c2ccc(S(=O)(=O)O)cc2c1O | inactive |
| CCCCCCCCCCCC[N+](C)(C)CCCCCCCCCCCC | 7.76 µM (active) |
| CCCCc1oc2ccc(NS(C)(=O)=O)cc2c1C(=O)c1ccc(OCCCN(CCCC)CCCC)cc1 | 9.52 µM (active) |
| CC(C)=CCOc1ccc(/C=C/C(=O)c2ccc(OCC=C(C)C)cc2OCC(=O)O)cc1 | inactive |
| N=C1N=C(N)c2cc3ccccc3cc21 | 47.6 µM [cytotoxic] (active) |
| Oc1cccc2cc3cccc(O)c3c(O)c12 | inactive |
| C=CC(=O)OCC(CO)(COCC(COC(=O)C=C)(COC(=O)C=C)COC(=O)C=C)COC(=O)C=C | 4.31 µM (active) |
| O=C(O)c1cc(O)c2c(c1)C(=O)c1cccc(O)c1C2=O | inactive |
| CCCCC(CC)CN=C(N)NC(N)=NCCCCCCN=C(N)NC(N)=NCC(CC)CCCC (stereo not given) | 8.49 µM (active) |
